A short description of experiment [1]: qHTS assay to identify aromatase inhibitors - cell viability counter screen (AID 743084).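 Further: cells stimulated with testosterone during compound exposure; nearly all actives have a fitted effect of over 55% in size.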
Experiment [2] has as its target Aryl hydrocarbon receptor (Homo sapiens) (UniProt P35869). The experiment can be described thus: qHTS assay to identify small molecule that activate the aryl hydrocarbon receptor (AhR) signaling pathway (AID 743085). Further: nearly all actives have a fitted effect of over 15% in size. Further: potency means the concentration at half of the fitted maximal effect.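 On activation: HG2L7.5c1 human HepG2 liver cells with stably integrated DRE-driven firefly reporter; series mostly up to about 70 µM.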 The method, boiled down:
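A multiplexed format paired cell viability (CellTiter-Fluor fluorescence) with AhR-dependent luciferase output (ONE-Glo luminescence) in the same wells of HepG2 DRE-luc cells after 24 h compound exposure at 37C.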

The nature of experiment [3]: qHTS assay to identify small molecule that activate the aryl hydrocarbon receptor (AhR) signaling pathway - cell viability counter screen (AID 743086).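 Further: HepG2 liver cells carrying the AhR DRE luciferase reporter; series mostly up to about 70 µM; nearly all actives have a fitted effect of over 45% in size.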 A digest of the protocol:
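Cytotoxicity counter screen: CellTiter-Fluor signal (30 min, 37 C) in 4000 HepG2 cells/well carrying the DRE-luciferase reporter, following 24 h compound exposure at 37 C.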

Experiment [4] deals with Peroxisome proliferator-activated receptor gamma (Homo sapiens) (UniProt P37231). The experiment can be described thus: qHTS assay to identify small molecule agonists of the peroxisome proliferator-activated receptor gamma (PPARg) signaling pathway (AID 743094; active means well fitted activation curve with a large enough effect in the signal ratio in the repeat runs, not every such curve was filed as active; the % refers to the signal ratio). The method, boiled down:
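Quantitative HTS agonist mode: stable HEK293H line with UAS-beta-lactamase reporter under PPARg control, 17 h compound exposure at 37C, fluorescence after 1 h FRET substrate loading at room temperature.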

For experiment [5] the target is unchanged. The experiment is described as follows: qHTS assay to identify small molecule antagonists of the peroxisome proliferator-activated receptor gamma (PPARg) signaling pathway (AID 743191; calls by dose curve; further: nearly all actives have a fitted effect of over 30% in size; further: potency means the concentration at half of the fitted maximal effect). The method, boiled down: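 Beta-lactamase reporter under UAS control in HEK293H PPARg-bla cells; compound treatment 17 h at 37C. Read-out: fluorescence intensity after 1 h room-temperature incubation with LiveBLAzer B/G FRET substrate.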

Experiment [6] is described as follows: qHTS assay to identify small molecule antagonists of the peroxisome proliferator-activated receptor gamma (PPARg) signaling pathway - cell viability counter screen (AID 743194). Further: nearly all actives have a fitted effect of over 55% in size. A digest of the protocol: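 Viability was measured as CellTiter-Glo luminescence in GeneBLAzer PPARg UAS-bla HEK293H cells. These cells had been exposed 17 h at 37 C to compounds together with rosiglitazone at 50 nM final, with the beta-lactamase readout taken in the same wells.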

Experiment [7] can be described thus: qHTS assay for small molecule agonists of the antioxidant response element (ARE) signaling pathway (AID 743202; active means well fitted activation curve with a large enough effect in the signal ratio in the repeat runs, not every such curve was filed as active; the % refers to the signal ratio; further: potency means the concentration at half of the fitted maximal effect). The method, boiled down:
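An ARE-responsive beta-lactamase gene stably integrated in HepG2 cells serves as reporter. After 5 h plating and 16 h compound incubation at 37 C, fluorescence of the B/G FRET substrate was measured.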

Experiment [8] in a line: qHTS assay for small molecule agonists of the antioxidant response element (ARE) signaling pathway - cell viability counter screen (AID 743203; calls by dose curve; further: nearly all actives have a fitted effect of over 55% in size). The method, boiled down: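 Seeded at 2,000 cells/well, ARE-bla HepG2 cells were incubated 5 hrs before compound addition. After 16 hrs of treatment at 37C with 5% CO2, CellTiter-Glo reagent was added and luminescence read 30 min later.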

Experiment [9] can be described thus: qHTS assay for small molecule activators of the heat shock response signaling pathway - cell viability counter screen (AID 743209). Further: nearly all actives have a fitted effect of over 50% in size. The method, boiled down: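 First, HSE-bla HeLa cells were seeded at 1500 cells/well and kept overnight at 37 C. Next, compounds were pinned in and incubated 5 h. After the FRET substrate step, CellTiter-Glo was added and luminescence read 30 min later.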

Experiment [10] in a line: qHTS assay for small molecule activators of the heat shock response signaling pathway (AID 743210; active means well fitted activation curve with a large enough effect in the signal ratio in the repeat runs, with a control signal flat, not every such curve was filed as active; the % refers to the signal ratio;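 further: HeLa cells with beta-lactamase reporter driven by heat shock elements; series mostly up to about 63 µM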). A digest of the protocol:
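In HSE-bla HeLa cells, 5 h compound incubation (37 C) precedes addition of LiveBLAzer B/G substrate; after 2.5 h at room temperature, fluorescence intensity indicates reporter induction.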

Values joined by “and” are separate entries in the source; they are usually repeats but may differ in a detail not shown here. Equal entries are not always repeated. Records with an inconclusive call do not appear. Active and inactive are the calls of the source. Unless noted, the call rests on the fitted dose curve; in most records, active means well fitted curve in the direction sought with a large enough effect in the repeat runs; inconclusive means weak or mixed curves; inactive means no such curve, though single readings can be large; an effect the other way counts as inactive or inconclusive.

Chain of Aryl hydrocarbon receptor (Homo sapiens) (P35869 whole entry, looked up): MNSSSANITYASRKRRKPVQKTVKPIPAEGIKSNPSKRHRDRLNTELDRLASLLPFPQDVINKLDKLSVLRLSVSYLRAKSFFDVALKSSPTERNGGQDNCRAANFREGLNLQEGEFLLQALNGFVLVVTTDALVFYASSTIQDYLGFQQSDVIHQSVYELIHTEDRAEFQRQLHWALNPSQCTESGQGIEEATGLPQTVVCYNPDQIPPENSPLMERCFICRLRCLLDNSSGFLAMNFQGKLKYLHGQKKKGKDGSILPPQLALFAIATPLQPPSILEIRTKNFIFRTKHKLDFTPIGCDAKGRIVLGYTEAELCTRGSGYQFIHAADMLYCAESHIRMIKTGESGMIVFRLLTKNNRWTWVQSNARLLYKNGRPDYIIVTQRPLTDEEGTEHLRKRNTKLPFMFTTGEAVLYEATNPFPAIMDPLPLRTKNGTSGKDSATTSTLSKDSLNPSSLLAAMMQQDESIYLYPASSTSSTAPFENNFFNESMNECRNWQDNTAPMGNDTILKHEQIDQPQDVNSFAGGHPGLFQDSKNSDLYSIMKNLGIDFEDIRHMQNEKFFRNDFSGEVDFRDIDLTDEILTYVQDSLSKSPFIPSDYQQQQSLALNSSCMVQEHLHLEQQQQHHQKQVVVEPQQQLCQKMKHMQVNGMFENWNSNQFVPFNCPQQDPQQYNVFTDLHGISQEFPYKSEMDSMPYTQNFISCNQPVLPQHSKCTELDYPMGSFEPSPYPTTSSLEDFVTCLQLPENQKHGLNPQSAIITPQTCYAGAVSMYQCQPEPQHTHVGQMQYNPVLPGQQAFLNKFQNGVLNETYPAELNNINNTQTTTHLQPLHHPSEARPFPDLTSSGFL
Chain of Peroxisome proliferator-activated receptor gamma (Homo sapiens) (P37231 whole entry, looked up): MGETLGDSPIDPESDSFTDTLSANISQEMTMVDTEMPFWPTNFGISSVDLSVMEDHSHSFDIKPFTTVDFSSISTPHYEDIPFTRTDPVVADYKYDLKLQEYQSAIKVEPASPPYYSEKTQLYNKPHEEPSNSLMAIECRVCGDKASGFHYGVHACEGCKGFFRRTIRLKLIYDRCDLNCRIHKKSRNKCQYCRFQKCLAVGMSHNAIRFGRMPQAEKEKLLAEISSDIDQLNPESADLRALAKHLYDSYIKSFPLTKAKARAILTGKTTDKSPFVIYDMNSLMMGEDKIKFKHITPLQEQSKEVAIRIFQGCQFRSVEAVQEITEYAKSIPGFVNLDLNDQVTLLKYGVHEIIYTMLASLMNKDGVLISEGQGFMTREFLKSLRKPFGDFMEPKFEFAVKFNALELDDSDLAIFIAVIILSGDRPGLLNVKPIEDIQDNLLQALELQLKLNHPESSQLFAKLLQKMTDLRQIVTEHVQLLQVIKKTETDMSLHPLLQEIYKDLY

Take `c1ccc(-c2ccccc2)cc1`: the compound was classed as inactive in experiment [1], in experiment [3], in [4], in [6], in [8] and in [9]. In [10], the call was inactive. Further, the Potency result in experiment [2], in [5] and in [7] was “inactive” in each case.
As for `CNC(=O)Oc1ccccc1OC(C)C`, the outcome in [1], in experiment [3], in experiment [4], in [6], in experiment [8] and in experiment [9] was inactive. In addition, the call in experiment [10] was inactive. The Potency result in [2] and in experiment [7] was “inactive” in each case.
As for `C[C@]12CC[C@H]3[C@@H](CC[C@@]45O[C@@H]4C(O)=C(C#N)C[C@]35C)[C@@H]1CC[C@@H]2O`, the compound was called inactive in experiment [1], in [3], in experiment [6], in experiment [8], in experiment [9] and in experiment [10]. Also, in experiment [2], the Potency entry is “inactive”. Besides, the Potency in experiment [7] is 30.6 µM (active) and 23.7 µM (active).
`Cc1ccc(N)cc1Cl`: the call in experiment [1], in experiment [3], in experiment [4], in experiment [6], in [8] and in experiment [9] was inactive. In addition, in [10], the compound was called inactive. Besides, the Potency result in experiment [5] and in experiment [7] was “inactive” each time.
On to `CC(NC(C)(C)C)C(=O)c1cccc(Cl)c1` (stereo not drawn), for which the outcome in [1], in experiment [3], in experiment [6], in [8] and in [9] was inactive. The Potency result in [2] and in [7] was “inactive” each time.
For the compound `CC(C)(Cl)Cl`, the result in [1], in [3], in [4], in [6], in experiment [8] and in experiment [9] was inactive. Besides, the call in experiment [10] was inactive. Also, the Potency entry in [2] and in [5] was “inactive” each time.
In the case of `Cc1cccc([N+](=O)[O-])c1`, the compound was classed as inactive in experiment [1], in experiment [3], in experiment [4], in experiment [6], in [8] and in experiment [9]. For the same compound, the result in experiment [10] was inactive. The Potency result in [5] and in experiment [7] was “inactive” each time.
For the compound `CN(C)CCO`, the compound was called inactive in experiment [1], in experiment [3], in [4], in [6], in experiment [8] and in experiment [9]. Moreover, the result in experiment [10] was inactive. For the same compound, the Potency entry in experiment [2], in [5] and in [7] was “inactive” in each case.
Take `Nc1ccc(Br)cc1`: the compound was classed as inactive in experiment [1], in experiment [3], in [4], in [6], in [8] and in experiment [9]. Also, the compound was called inactive in experiment [10]. Further, the Potency in experiment [2] is 61 µM (active) and 21.7 µM (active). Further, in experiment [7], the Potency entry was “inactive”.
For the compound `O=S(=O)(c1ccc(Cl)cc1)c1cc(Cl)c(Cl)cc1Cl`, the outcome in experiment [1], in experiment [3], in [4], in [6], in [8] and in experiment [9] was inactive. For the same compound, the Potency result in [2] and in experiment [7] was “inactive” in each case.
Take `OCCN(CCO)CCO`: the call in [3], in [6], in experiment [8] and in experiment [9] was inactive. Besides, the Potency entry in experiment [7] was “inactive”.
On to `CN1C(=O)CN=C(c2ccccc2)c2cc(Cl)ccc21`, for which the outcome in experiment [1], in experiment [3], in experiment [6], in experiment [8], in [9] and in experiment [10] was inactive. For the same compound, the Potency result in experiment [7] was “inactive”.
For the compound `CCNc1nc(NC(C)(C)C)nc(SC)n1`, the compound was called inactive in experiment [1], in experiment [3], in experiment [4], in [6], in [8] and in [9]. For the same compound, the compound was classed as inactive in [10]. Also, the Potency in experiment [2] is 1.52 µM (active). Moreover, the Potency entry in experiment [5] was “inactive”.
Turning to `CC(C)OC(=O)Nc1cccc(Cl)c1`, the call in experiment [1], in [3], in experiment [4], in experiment [6], in [8] and in experiment [9] was inactive. In addition, in experiment [10], the outcome was inactive. Also, the Potency result in experiment [2] and in experiment [7] was “inactive” each time.
Consider `Clc1cccc(Cl)c1Cl`, for which the compound was called inactive in experiment [1], in experiment [3], in experiment [4], in experiment [6], in experiment [8] and in experiment [9]. The result in [10] was inactive. Moreover, the Potency result in experiment [2], in [5] and in experiment [7] was “inactive” in each case.
For `C#CC(C)(C)NC(=O)c1cc(Cl)cc(Cl)c1`, the compound was called inactive in experiment [1], in experiment [3], in [6], in experiment [8], in [9] and in [10]. Besides, the Potency entry in experiment [2] and in [7] was “inactive” in each case.
With `CCC(C)(CC)c1cc(NC(=O)c2c(OC)cccc2OC)on1`, the compound was called inactive in experiment [1], in [3], in experiment [4], in [6], in [8] and in [9]. In [10], the call was inactive. Moreover, the Potency in experiment [2] is 61.3 µM (active).
For `CCCC1COC(Cn2cncn2)(c2ccc(Cl)cc2Cl)O1` (stereo not drawn), the result in experiment [1], in experiment [3], in [4], in experiment [6], in experiment [8] and in experiment [9] was inactive. Besides, the call in experiment [10] was inactive. In addition, the Potency in experiment [2] was 34.4 µM (active). Further, the Potency entry in experiment [5] was “inactive”.
`c1ccc2c(c1)Oc1ccccc1O2`: the result in experiment [1], in [3], in experiment [6], in experiment [8], in [9] and in experiment [10] was inactive. Besides, the Potency entry in experiment [2] and in experiment [7] was “inactive” in each case.
Consider `Clc1ccccc1Cl`, for which the call in [1], in experiment [3], in experiment [4], in [6], in experiment [8] and in experiment [9] was inactive. Further, in experiment [10], the compound was classed as inactive. In addition, the Potency entry in [2] and in experiment [7] was “inactive” in each case.
With `O=c1[nH]c2ccccc2c(=O)o1`, the compound was called inactive in [1], in experiment [3], in experiment [4], in experiment [6], in experiment [8] and in [9]. Moreover, the result in experiment [10] was inactive. Also, the Potency result in [2] and in [7] was “inactive” throughout.
Consider `CC(C)(C)OOC(C)(C)C`, for which the call in experiment [1], in experiment [3], in [4], in [6], in experiment [8] and in experiment [9] was inactive. For the same compound, the compound was classed as inactive in [10]. Moreover, the Potency result in experiment [2] and in [7] was “inactive” in each case.
Turning to `CN(C)[C@@H]1C(=O)C(C(N)=O)=C(O)[C@@]2(O)C(=O)C3=C(O)c4c(O)cccc4[C@@](C)(O)[C@H]3C[C@@H]12`, the compound was classed as inactive in experiment [1], in [3], in experiment [4], in experiment [6], in experiment [8] and in [9]. Besides, the call in [10] was inactive. The Potency entry in experiment [2] was “inactive”.
`COC(=O)NC(=S)Nc1ccccc1NC(=S)NC(=O)OC`: the outcome in experiment [1], in [3], in [4], in experiment [6], in [8] and in experiment [9] was inactive. For the same compound, the compound was called inactive in [10]. For the same compound, the Potency entry in experiment [5] is “inactive”.
With `CCOC(=O)c1ccccc1C(=O)OCC`, the result in experiment [1], in experiment [3], in experiment [4], in experiment [6], in [8] and in experiment [9] was inactive. Moreover, the compound was classed as inactive in [10]. The Potency result in experiment [5] and in [7] was “inactive” in each case.
Turning to `CCc1cccc(C)c1N(C(=O)CCl)C(C)COC` (stereo not drawn), the call in experiment [1], in experiment [3], in experiment [6], in experiment [8], in experiment [9] and in experiment [10] was inactive. Also, in [2], the Potency entry was “inactive”. Moreover, the Potency was 21.9 µM (active) in [5]; 8.14 µM (active) and 19.3 µM (active) in [7].
Take `CON(C)C(=O)Nc1ccc(Cl)c(Cl)c1`: the call in [1], in experiment [3], in experiment [4], in experiment [6], in experiment [8] and in experiment [9] was inactive. Besides, in experiment [10], the compound was classed as inactive. Also, in [2], the Potency was 21.8 µM (active) and 27.3 µM (active). Besides, the Potency result in [7] was “inactive”.
Turning to `[N-]=[N+]=[N-]`, the call in [1], in experiment [3], in experiment [4], in experiment [6], in experiment [8] and in [9] was inactive. The result in [10] was inactive. In addition, the Potency entry in experiment [5] was “inactive”.
In the case of `C=CCO`, the result in [1], in experiment [3], in experiment [6], in experiment [8] and in [9] was inactive. In addition, the Potency entry in [2] and in [7] was “inactive” each time.
For the compound `c1ccc2c(c1)oc1ccccc12`, the result in experiment [3], in [6], in [8], in experiment [9] and in experiment [10] was inactive. The Potency result in [7] was “inactive”.
As to `C=CC(N)=O`, the compound was classed as inactive in [1], in [3], in experiment [6], in experiment [8], in experiment [9] and in experiment [10]. The Potency result in experiment [2] and in experiment [7] was “inactive” throughout.
On to `O=C(NC(=O)c1c(F)cccc1F)Nc1cc(Cl)c(OC(F)(F)C(F)C(F)(F)F)cc1Cl` (stereo not drawn), for which the outcome in experiment [1], in [3], in experiment [4], in experiment [6], in experiment [8] and in [9] was inactive. Besides, the call in [10] was inactive. The Potency result in [2] is “inactive”.

The values above are taken from PubChem BioAssay (Tox21).
